Measured values as given in PubChem BioAssay (Tox21).
Records with an inconclusive call do not appear. The source made the active and inactive calls. Unless noted, calls come from the whole dose curve; as a rule, active = well fitted curve in the direction sought with a large enough effect in the repeat runs; inconclusive = weak or mixed curves; inactive = flat fitted curve, though single readings scatter.

Tests used:
[1] = qHTS assay to test for compound auto fluorescence at 535 nm (green) in HEK293 cells (AID 720680)
[2] = qHTS assay to test for compound auto fluorescence at 460 nm (blue) in HEK293 cell free culture (AID 720681)
Procedure, shortened: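 Compounds were added to cell-free DMEM with 10% FBS and fluorescence read directly. The blue channel used 405 nm excitation and 460 nm emission, with triamterene as the reference fluorophore.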

[3] = qHTS assay to test for compound auto fluorescence at 535 nm (green) in HEK293 cell free culture (AID 720682)
Procedure, shortened: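 DMEM + 10% FBS, cell-free; cpd or DMSO pinned in; Ex485/Em535 read; output as fluorescein-equivalent signal.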

[4] = qHTS assay to test for compound auto fluorescence at 590 nm (red) in HEK293 cell free culture (AID 720683)
Procedure, shortened: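 Cell-free wells of DMEM with 10% FBS received compound, and intrinsic fluorescence was read at excitation/emission 540/590 nm. Values expressed as equivalence to Rose Bengal sodium.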

[5] = qHTS assay to test for compound auto fluorescence at 590 nm (red) in HepG2 cell free culture (AID 720684)
Procedure, shortened: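 Compounds are added to culture medium (MEM, 10% FBS) lacking cells, then fluorescence is read at excitation 540 nm, emission 590 nm, with Rose Bengal sodium as the equivalency standard.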

[6] = qHTS assay to test for compound auto fluorescence at 460 nm (blue) in HepG2 cells (AID 720687)
Procedure, shortened: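 HepG2 cells in MEM with 10% FBS, attached overnight at 37 C, were exposed to compound or DMSO for 1 hr at 37 C, 5% CO2. Blue fluorescence was read at 405/460 nm, with triamterene as reference fluorophore.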

[7] = target: Glucocorticoid receptor (Homo sapiens) (UniProt P04150); experiment: qHTS assay to identify small molecule agonists of the glucocorticoid receptor (GR) signaling pathway (AID 720691; active = well fitted activation curve with a large enough effect in the signal ratio in the repeat runs, not every such curve was filed as active; the % refers to the signal ratio)
Procedure, shortened: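 Fluorescence intensity from LiveBLAzer B/G FRET substrate (2 h, room temperature) reports beta-lactamase expression driven by the glucocorticoid response element in GR-bla HeLa cells after 18 h compound exposure at 37 C.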

[8] = target: Glucocorticoid receptor (Homo sapiens) (UniProt P04150); experiment: qHTS assay to identify small molecule antagonists of the glucocorticoid receptor (GR) signaling pathway (AID 720692; active = well fitted inhibition curve with a large enough effect in the signal ratio in the repeat runs, not every such curve was filed as active; the % refers to the signal ratio; note: potency is the fitted concentration of half-maximal effect)
Procedure, shortened: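 HeLa GR-bla cells; cmpd + dex 5 nM final, 18 h 37 C; LiveBLAzer B/G FRET substrate 2 h RT; fluorescence intensity read. Antagonist mode, qHTS.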

[9] = qHTS assay to test for compound auto fluorescence at 535 nm (green) in HepG2 cell free culture (AID 720686)
[10] = qHTS assay to test for compound auto fluorescence at 460 nm (blue) in HepG2 cell free culture (AID 720685)
Procedure, shortened: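 Compound (23 nL) or DMSO pinned into cell-free MEM with 10% FBS; blue fluorescence read at 405/460 nm excitation/emission, expressed as auto-fluorescence equivalency to triamterene.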

Measured: Potency

Sequence of Glucocorticoid receptor (Homo sapiens) (P04150 whole entry, looked up): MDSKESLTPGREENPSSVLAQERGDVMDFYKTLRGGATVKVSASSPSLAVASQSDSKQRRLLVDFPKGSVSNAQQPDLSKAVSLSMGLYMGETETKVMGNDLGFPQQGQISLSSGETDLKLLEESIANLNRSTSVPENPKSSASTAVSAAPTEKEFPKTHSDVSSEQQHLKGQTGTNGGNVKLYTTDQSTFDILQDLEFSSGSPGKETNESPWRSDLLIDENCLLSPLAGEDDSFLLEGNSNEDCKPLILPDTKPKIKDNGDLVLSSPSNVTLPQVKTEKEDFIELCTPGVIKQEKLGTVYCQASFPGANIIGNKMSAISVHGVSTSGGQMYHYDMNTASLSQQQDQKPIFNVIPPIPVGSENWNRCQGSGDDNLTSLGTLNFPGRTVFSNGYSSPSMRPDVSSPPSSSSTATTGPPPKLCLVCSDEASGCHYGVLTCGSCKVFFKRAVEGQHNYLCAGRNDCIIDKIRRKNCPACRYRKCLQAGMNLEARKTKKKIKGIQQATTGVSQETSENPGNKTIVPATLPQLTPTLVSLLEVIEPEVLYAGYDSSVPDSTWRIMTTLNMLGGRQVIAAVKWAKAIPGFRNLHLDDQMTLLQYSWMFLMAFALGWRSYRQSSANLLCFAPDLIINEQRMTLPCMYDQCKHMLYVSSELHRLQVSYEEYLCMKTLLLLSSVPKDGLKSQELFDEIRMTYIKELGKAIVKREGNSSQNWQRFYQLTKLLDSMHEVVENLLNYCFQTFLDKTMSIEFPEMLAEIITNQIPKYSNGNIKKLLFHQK

CCc1ccc(C)cc1
not listed: [9] | [10]
inactive: all other assays above

CCC(C)(C)C(=O)O
not listed: [8] | [10]
inactive: all other assays above

C[C@H](CS)C(=O)N1CCC[C@H]1C(=O)O
not listed: [10]
inactive: all other assays above

O=[N+]([O-])C1(Br)COCOC1
not listed: [7] | [8] | [10]
inactive: all other assays above

CC(C)(C)C1(CCc2ccc(Cl)cc2)CO1 (stereo not given)
not listed: [5] | [7] | [8]
inactive: all other assays above

CCN(CC)c1ccc(C(=C2C=CC(=[N+](CC)CC)C=C2)c2ccc(S(=O)(=O)O)cc2S(=O)(=O)[O-])cc1
not listed: [8] | [10]
inactive: all other assays above

O=C(O)c1cc(Cl)cc(Cl)c1O
not listed: [7] | [8] | [10]
inactive: all other assays above

O[C@@H](CNC[C@H](O)[C@H]1CCc2cc(F)ccc2O1)[C@@H]1CCc2cc(F)ccc2O1
active: [8] 23.9 µM
not listed: [7] | [10]
inactive: all other assays above

CCCCCCCCCCCC(=O)OCC(O)CO (stereo not given)
inactive: [1] | [2] | [3] | [4] | [5] | [6]

CC1C(C)(C)C2=C(C(=O)CCC2)C1(C)C (stereo not given)
not listed: [10]
inactive: all other assays above

CCN(CC)c1cccc(O)c1
not listed: [9] | [10]
inactive: all other assays above

CCC1CCC(CCC(=O)O)C1 (stereo not given)
not listed: [8] | [10]
inactive: all other assays above

CC1CCc2nccnc21 (stereo not given)
not listed: [7] | [8] | [10]
inactive: all other assays above

c1ccc(CNc2ncnc3c2ncn3C2CCCCO2)cc1 (stereo not given)
not listed: [10]
inactive: all other assays above

Cc1ccc(Cl)cc1N
not listed: [9] | [10]
inactive: all other assays above

CCCCCCCCCCCCCOS(=O)(=O)O
not listed: [5] | [7] | [8]
inactive: all other assays above

Nc1ccc(N=Nc2ccc(N)cc2)cc1
not listed: [7] | [8] | [10]
inactive: all other assays above

CC(CCc1ccc(O)cc1)NCCc1ccc(O)c(O)c1 (stereo not given)
not listed: [9]
inactive: all other assays above

CC1CCCO1 (stereo not given)
not listed: [7] | [8] | [10]
inactive: all other assays above

CCCCCCC(O)CCOC(C)=O (stereo not given)
inactive: [1] | [2] | [3] | [4] | [5] | [6]

COc1ccc(/C=C/C(=O)c2ccc(OC)cc2OC)cc1
not listed: [8] | [9]
inactive: all other assays above

CO[C@@H]1[C@@H](OC)[C@H](C)[C@@](O)(CC(=O)O)O[C@H]1[C@H](C)[C@H]1O[C@@]2(CC[C@@](C)([C@H]3CC[C@@](C)([C@@H]4O[C@@H]([C@H]5O[C@](C)(O)[C@H](C)C[C@@H]5C)C[C@@H]4OC4C[C@H](OC)[C@@H](OC)[C@H](C)O4)O3)O2)C[C@H](O)[C@H]1C (stereo not given in full)
not listed: [8] | [9]
inactive: all other assays above

CNc1c2c(nn1C)CCCC2
not listed: [9]
inactive: all other assays above

CCCc1nc2c(C)cc(-c3nc4ccccc4n3C)cc2n1Cc1ccc(-c2ccccc2C(=O)O)cc1
not listed: [8] | [10]
inactive: all other assays above

CC(=O)C(C)=O
not listed: [10]
inactive: all other assays above
